{"source": "ChEMBL document CHEMBL3433997", "about": "“St. Jude Leishmania screening dataset” (2016)", "format_in_all_cases": "functional", "key": {"[1]": {"biological_target": "Solute carrier family 2, facilitated glucose transporter member 1 (Homo sapiens) (UniProt P11166)", "sequence (P11166 whole entry)": "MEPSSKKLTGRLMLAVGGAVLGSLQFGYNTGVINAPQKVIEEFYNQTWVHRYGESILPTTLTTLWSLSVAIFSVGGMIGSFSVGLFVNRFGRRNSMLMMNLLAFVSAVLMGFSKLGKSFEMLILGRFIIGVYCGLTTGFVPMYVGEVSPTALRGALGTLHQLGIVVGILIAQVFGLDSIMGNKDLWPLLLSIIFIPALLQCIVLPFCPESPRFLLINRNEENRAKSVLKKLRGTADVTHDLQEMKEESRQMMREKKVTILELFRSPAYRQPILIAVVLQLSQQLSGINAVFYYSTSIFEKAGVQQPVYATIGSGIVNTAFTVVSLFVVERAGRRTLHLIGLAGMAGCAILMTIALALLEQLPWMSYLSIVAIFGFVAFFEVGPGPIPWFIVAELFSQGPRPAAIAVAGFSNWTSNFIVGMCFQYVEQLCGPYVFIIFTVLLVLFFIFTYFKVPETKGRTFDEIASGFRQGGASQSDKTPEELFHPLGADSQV", "experiment": "ST_JUDE_LEISH: Cytotoxicity at 2uM final concentration against transgenic Leishmania Mexicana promastigotes LmGLUT1 that are glucose transport deficient and complemented with the human glucose transporter GLUT1. Activity is measured by DNA content using SYBR green in vitro"}, "[2]": {"biological_target": "Hexose transporter 1 (Plasmodium falciparum) (UniProt O97467)", "experiment": "ST_JUDE_LEISH: Cytotoxicity at 2uM final concentration against transgenic Leishmania Mexicana promastigotes LmPfHT that are glucose transport deficient and complemented with the Plasmodium falciparum hexose transporter. Activity is measured by DNA content using SYBR green in vitro"}, "[3]": {"biological_target": "Glucose transporter (Leishmania mexicana) (UniProt O61059)", "experiment": "ST_JUDE_LEISH: Cytotoxicity at 2uM final concentration against transgenic Leishmania Mexicana promastigotes LmGT2 that are glucose transport deficient and complemented with the L. Mexicana glucose transporter 2. Activity is measured by DNA content using SYBR green in vitro"}}}
{"smiles": "COc1cccc(CC(=O)NC2CCN(c3ccnc4cc(Cl)ccc34)C2)c1", "note": "(stereo unspecified)", "values": [{"measurement": "inhibition", "setting": "[1]", "result": 0.02, "unit": "%"}, {"measurement": "inhibition", "setting": "[2]", "result": -0.46, "unit": "%"}, {"measurement": "inhibition", "setting": "[3]", "result": 1.48, "unit": "%"}]}
{"smiles": "Cc1cccc2nc(-c3ccc(-c4ccc(CNCCCNS(C)(=O)=O)cc4)s3)[nH]c12", "values": [{"measurement": "inhibition", "setting": "[1]", "result": 7.9, "unit": "%"}, {"measurement": "inhibition", "setting": "[2]", "result": 8.05, "unit": "%"}, {"measurement": "inhibition", "setting": "[3]", "result": 6.95, "unit": "%"}]}
{"smiles": "CCc1c(C)nc2nc(Cc3cccc(F)c3)nn2c1N1CCN(c2ccccn2)CC1", "values": [{"measurement": "inhibition", "setting": "[1]", "result": 14.9, "unit": "%"}, {"measurement": "inhibition", "setting": "[2]", "result": 12, "unit": "%"}, {"measurement": "inhibition", "setting": "[3]", "result": 9.56, "unit": "%"}]}
{"smiles": "Cc1cccc2nc(-c3ccc(-c4ccc(NC(=O)CN5CCN(C)CC5)cc4)cc3)[nH]c12", "values": [{"measurement": "inhibition", "setting": "[1]", "result": 2.26, "unit": "%"}, {"measurement": "inhibition", "setting": "[2]", "result": 1.8, "unit": "%"}, {"measurement": "inhibition", "setting": "[3]", "result": 4.7, "unit": "%"}]}
{"smiles": "COc1c(C2CCN(CCCCNC(=O)c3ccc(C)c(-c4ccc(C(F)(F)F)cc4)c3)CC2)ccc2c1CCCC2", "values": [{"measurement": "inhibition", "setting": "[1]", "result": -1.99, "unit": "%"}, {"measurement": "inhibition", "setting": "[2]", "result": -1.46, "unit": "%"}, {"measurement": "inhibition", "setting": "[3]", "result": -0.09, "unit": "%"}]}
{"smiles": "COc1ccccc1CN1CCC(CNC(=O)c2cc(-c3ccc(N(C)C)cc3)cs2)C1", "note": "(stereo unspecified)", "values": [{"measurement": "inhibition", "setting": "[1]", "result": 15.2, "unit": "%"}, {"measurement": "inhibition", "setting": "[2]", "result": 11.8, "unit": "%"}, {"measurement": "inhibition", "setting": "[3]", "result": 10.9, "unit": "%"}]}
{"smiles": "Cc1cc(N(C)C)nc(Nc2ccc(NC(=O)C(C)Oc3ccccc3)cc2)n1", "note": "(stereo unspecified)", "values": [{"measurement": "inhibition", "setting": "[1]", "result": 13.2, "unit": "%"}, {"measurement": "inhibition", "setting": "[2]", "result": 14.5, "unit": "%"}, {"measurement": "inhibition", "setting": "[3]", "result": 9.35, "unit": "%"}]}
{"smiles": "Oc1ccc2[nH]c(-c3cccc(F)c3)nc2c1CN1CCC(O)(c2ccccc2)CC1", "values": [{"measurement": "inhibition", "setting": "[1]", "result": 3.21, "unit": "%"}, {"measurement": "inhibition", "setting": "[2]", "result": 4.5, "unit": "%"}, {"measurement": "inhibition", "setting": "[3]", "result": 1.7, "unit": "%"}]}
{"smiles": "OCCN1CCN(Cc2cccc(-c3ccc(-c4nc5cc(C(F)(F)F)ccc5[nH]4)s3)c2)CC1", "values": [{"measurement": "inhibition", "setting": "[1]", "result": 2.38, "unit": "%"}, {"measurement": "inhibition", "setting": "[2]", "result": -3.19, "unit": "%"}, {"measurement": "inhibition", "setting": "[3]", "result": 0.82, "unit": "%"}]}
{"smiles": "CC(CN1CCN(C)CC1)C(=O)Nc1ccc(-c2ccc(-c3nc4cc(F)ccc4[nH]3)cc2)cc1", "note": "(stereo unspecified)", "values": [{"measurement": "inhibition", "setting": "[1]", "result": 9.06, "unit": "%"}, {"measurement": "inhibition", "setting": "[2]", "result": 3.05, "unit": "%"}, {"measurement": "inhibition", "setting": "[3]", "result": 8.04, "unit": "%"}]}
{"smiles": "N#Cc1ccc(N2CCN(Cc3cccc(-c4ccc(-c5nc6ccccc6[nH]5)cc4)c3)CC2)nc1", "values": [{"measurement": "inhibition", "setting": "[1]", "result": 6.09, "unit": "%"}, {"measurement": "inhibition", "setting": "[2]", "result": 3.68, "unit": "%"}, {"measurement": "inhibition", "setting": "[3]", "result": -0.67, "unit": "%"}]}
{"smiles": "Cc1cc(C(F)(F)F)n2nc(C(=O)N(Cc3cncn3Cc3cccc(F)c3)CC3CC3)cc2n1", "values": [{"measurement": "inhibition", "setting": "[1]", "result": -0.1, "unit": "%"}, {"measurement": "inhibition", "setting": "[2]", "result": -0.07, "unit": "%"}, {"measurement": "inhibition", "setting": "[3]", "result": 2.14, "unit": "%"}]}
{"smiles": "O=C1Nc2cccc3c2C1(CCCCN1CCC(c2c(-c4ccccc4)[nH]c4ccccc24)CC1)CCC3", "note": "(stereo unspecified)", "values": [{"measurement": "inhibition", "setting": "[1]", "result": 3.04, "unit": "%"}, {"measurement": "inhibition", "setting": "[2]", "result": 2.74, "unit": "%"}, {"measurement": "inhibition", "setting": "[3]", "result": -0.14, "unit": "%"}]}
{"smiles": "O=c1cc(NCCCCNCc2cccc(Cl)c2)[nH]c2ccccc12", "values": [{"measurement": "inhibition", "setting": "[1]", "result": 3.6, "unit": "%"}, {"measurement": "inhibition", "setting": "[2]", "result": 3.79, "unit": "%"}, {"measurement": "inhibition", "setting": "[3]", "result": 1.87, "unit": "%"}]}
{"smiles": "O=c1[nH]c2c(cc1CNC1CCCCC1)c(-c1ccc(F)cc1)nn2-c1ccccc1", "values": [{"measurement": "inhibition", "setting": "[1]", "result": -1.4, "unit": "%"}, {"measurement": "inhibition", "setting": "[2]", "result": -1.47, "unit": "%"}, {"measurement": "inhibition", "setting": "[3]", "result": 0.4, "unit": "%"}]}
{"smiles": "CN1CCCC(CN2CCN(Cc3ccc(-c4ccc(-c5nc6cc(F)ccc6[nH]5)cc4)cc3)CC2)C1", "note": "(stereo unspecified)", "values": [{"measurement": "inhibition", "setting": "[1]", "result": 2.18, "unit": "%"}, {"measurement": "inhibition", "setting": "[2]", "result": 4.45, "unit": "%"}, {"measurement": "inhibition", "setting": "[3]", "result": 2.38, "unit": "%"}]}
{"smiles": "O=C(NC1CCC(N2CCC(O)(c3ccc(F)cc3)CC2)CC1)c1cc2ccccc2[nH]1", "note": "(stereo unspecified)", "values": [{"measurement": "inhibition", "setting": "[1]", "result": 1.2, "unit": "%"}, {"measurement": "inhibition", "setting": "[2]", "result": 2.62, "unit": "%"}, {"measurement": "inhibition", "setting": "[3]", "result": -0.31, "unit": "%"}]}
